Test results reported in PubChem BioAssay (EPA / NIEHS).
Inconclusive results are not listed. The source made the active and inactive calls. The calls were made as follows, unless noted: active = hit-call score of the fitted dose curve at least 0.9, where 1 is the maximum; inconclusive = response in the unintended direction; inactive = score below 0.9.

Columns and labels:
[1] = read-out: organic anion transporter (SLCO1B1), SLCO1B1 (gene 10599); test: CLD_SLCO1B1_6hr: CellzDirect (CLD) Gene Expression Assay for organic anion transporter (SLCO1B1) at 6 hours (AID 2283668);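 also: active means mRNA induction above DMSO baseline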
Procedure, shortened: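 SLCO1B1 mRNA induction measured 6 h after dosing by quantitative nuclease protection with chemiluminescent read-out, in human primary hepatocyte cultures given chemicals at several concentrations (vehicle 0.2% DMSO). Increase over DMSO baseline fitted; morphology-based cytotoxicity annotated yes/no.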

[2] = read-out: sulfotransferase (SULT2A), SULT2A1 (gene 6822); test: CLD_SULT2A_6hr: CellzDirect (CLD) Gene Expression Assay for sulfotransferase (SULT2A) at 6 hours (AID 2283669);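 also: hits raise transcript level above the DMSO vehicle baseline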
Procedure, shortened: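 Measured 6 h after dosing, SULT2A1 mRNA in human hepatocyte lysates was quantified by S1 nuclease protection with chemiluminescent detection. Increases fitted against 0.2% DMSO vehicle baseline; phase-contrast cytotoxicity recorded yes/no.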

[3] = read-out: glucuronosyltransferase (UGT1A1), UGT1A1 (gene 54658); test: CLD_UGT1A1_6hr: CellzDirect (CLD) Gene Expression Assay for glucuronosyltransferase (UGT1A1) at 6 hours (AID 2283672)
Procedure, shortened: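 UGT1A1 mRNA induction, read by quantitative nuclease protection assay, 6 h after dosing primary human hepatocytes (two donors, 0.2% DMSO vehicle). Gain of signal fitted relative to vehicle.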

[4] = read-out: xenobiotic metabolism (CYP1A1), CYP1A1 (gene 1543); test: CLD_CYP1A1_24hr: CellzDirect (CLD) Gene Expression Assay for xenobiotic metabolism (CYP1A1) at 24 hours (AID 2283673);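 also: CYP1A1 mRNA level by quantitative nuclease protection with chemiluminescence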
Procedure, shortened: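 Transcript levels were read at 24 h by qNPA chemiluminescence in human liver primary cells. Cells got daily fresh dosing at multiple concentrations (vehicle 0.2% DMSO). Induction fitted upward against DMSO; phase-contrast cytotoxicity annotated.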

[5] = CLD_ACTIN_6hr: CellzDirect (CLD) Gene Expression Assay for Baseline Control (Actin) at 6 hours (AID 2283676);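 also: active means increased actin mRNA relative to DMSO vehicle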
Procedure, shortened: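 Baseline actin transcript level measured by qNPA (S1 nuclease protection, chemiluminescence) in human hepatocyte cultures 6 h after chemical exposure; 0.2% DMSO vehicle as reference, cytotoxicity noted from morphology.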

[6] = read-out: Cytochrome P450 2B6 (Homo sapiens) (UniProt P20813); test: CLD_CYP2B6_6hr: CellzDirect (CLD) Gene Expression Assay for xenobiotic metabolism (CYP2B6) at 6 hours (AID 2283677);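 also: actives raise CYP2B6 transcript above DMSO baseline so AC50 marks an inducer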
Procedure, shortened: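 CYP2B6 transcript levels, read by chemiluminescent qNPA, were fitted for increase versus DMSO baseline; cultured human liver hepatocytes from two donor preparations were harvested 6 h after exposure to test chemicals at multiple concentrations.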

[7] = read-out: Cytochrome P450 2C19 (Homo sapiens) (UniProt P33261); test: CLD_CYP2C19_6hr: CellzDirect (CLD) Gene Expression Assay for xenobiotic metabolism (CYP2C19) at 6 hours (AID 2283678)
Procedure, shortened: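 CYP2C19 transcript induction was quantified by quantitative nuclease protection assay with chemiluminescent read-out, 6 h after dosing. Cells were primary human hepatocytes from two donor preparations, given fresh dosing solutions daily in 0.2% DMSO vehicle. Activity was relative to DMSO.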

[8] = read-out: HMG-CoA synthase (HMGCS2), HMGCS2 (gene 3158); test: CLD_HMGCS2_6hr: CellzDirect (CLD) Gene Expression Assay for HMG-CoA synthase (HMGCS2) at 6 hours (AID 2283682);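 also: actives raise HMGCS2 transcript above the 0.2% DMSO vehicle baseline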
Procedure, shortened: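 HMGCS2 transcript induction read by quantitative nuclease protection with chemiluminescence, 6 h after dosing of primary human hepatocytes. Baseline was 0.2% DMSO vehicle; phase-contrast morphology gave a yes/no cytotoxicity annotation.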

[9] = read-out: xenobiotic metabolism (CYP1A2), CYP1A2 (gene 1544); test: CLD_CYP1A2_24hr: CellzDirect (CLD) Gene Expression Assay for xenobiotic metabolism (CYP1A2) at 24 hours (AID 2283683)
Procedure, shortened: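 CYP1A2 mRNA induction measured by quantitative nuclease protection (chemiluminescent) in human primary hepatocytes 24 h after multi-concentration chemical dosing with daily fresh solutions. DMSO (0.2%) baseline; positive-direction fitting; morphology-based cytotoxicity noted.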

[10] = read-out: Cytochrome P450 2B6 (Homo sapiens) (UniProt P20813); test: CLD_CYP2B6_24hr: CellzDirect (CLD) Gene Expression Assay for xenobiotic metabolism (CYP2B6) at 24 hours (AID 2283686)
Procedure, shortened: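 qNPA chemiluminescent measurement of mRNA at 24 hours in human primary hepatocyte cultures from two donor preparations, with daily fresh dosing and 0.2% DMSO vehicle as baseline. Morphology-based cytotoxicity flagged yes/no.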

[11] = CLD_ACTIN_24hr: CellzDirect (CLD) Gene Expression Assay for Baseline Control (Actin) at 24 hours (AID 2283670)
Procedure, shortened: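 This 24 h qNPA (S1 nuclease protection, chemiluminescence) actin transcript readout in cultured human liver primary cells serves as baseline control. Signal is fitted upward relative to 0.2% DMSO; chemicals tested at multiple concentrations across two donor preparations.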

[12] = read-out: Cytochrome P450 3A4 (Homo sapiens) (UniProt P08684); test: CLD_CYP3A4_6hr: CellzDirect (CLD) Gene Expression Assay for xenobiotic metabolism (CYP3A4) at 6 hours (AID 2283680)
Procedure, shortened: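 CYP3A4 mRNA induction, 6 h after dosing of cultured primary human hepatocytes from two donors, read by quantitative nuclease protection (qNPA, chemiluminescence). Vehicle 0.2% DMSO as baseline; morphology-based cytotoxicity annotated yes/no.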

[13] = read-out: ABC Transporter (ABCB1), ABCB1 (gene 5243); test: CLD_ABCB1_24hr: CellzDirect (CLD) Gene Expression Assay for ABC Transporter (ABCB1) at 24 hours (AID 2283684)
Procedure, shortened: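 ABCB1 mRNA induction versus 0.2% DMSO vehicle was read by qNPA chemiluminescence at 24 h. Cultured human hepatocytes from two donor preparations received daily fresh dosing, and phase-contrast cytotoxicity calls were annotated alongside the data.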

[14] = read-out: Broad substrate specificity ATP-binding cassette transporter ABCG2 (Homo sapiens) (UniProt Q9UNQ0); test: CLD_ABCG2_24hr: CellzDirect (CLD) Gene Expression Assay for ABC Transporter (ABCG2) at 24 hours (AID 2283685)
Procedure, shortened: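 ABCG2 mRNA induction, read as gain of chemiluminescent signal over 0.2% DMSO, was measured by quantitative nuclease protection at 24 h. Cultured human liver hepatocytes were given fresh dosing solutions of test chemicals at several concentrations each day.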

[15] = read-out: ABC Transporter (ABCB11), ABCB11 (gene 8647); test: CLD_ABCB11_24hr: CellzDirect (CLD) Gene Expression Assay for ABC Transporter (ABCB11) at 24 hours (AID 2283674; active = hit-call score of the fitted dose curve at least 0.9, where 1 is the maximum; inactive = score below 0.9)
Procedure, shortened: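 ABCB11 transcript was quantified by qNPA chemiluminescence in cultured human liver hepatocytes 24 hours after dosing. Fresh dosing solutions were applied on consecutive days, against a 0.2% DMSO vehicle. Cytotoxicity was noted by phase-contrast morphology.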

[16] = CCTE_Padilla_ZF_144hpf_TERATOSCORE: (Legacy) CCTE's 144 Hour Post-fertilization zebrafish Assay Teratoscore, Padilla Lab (AID 2283679; active = hit-call score of the fitted dose curve at least 0.9, where 1 is the maximum; inactive = score below 0.9;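 as to AC50: zebrafish embryos with chorions exposed by immersion from 6-8 hpf to 5 dpf with daily renewal; teratogenicity score from eye scoring of death hatching and malformations at 144 hpf; higher score means more developmental defects relative to DMSO baseline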)
Procedure, shortened: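 Larvae scored by eye at 144 hpf for death, hatching and malformations after a day in clean Hanks'. Before that, daily-renewed exposure at 80 uM (0.4% DMSO, 26C) from roughly 6-8 hpf through 5 dpf, 4 embryos per chemical.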

[17] = read-out: ABC Transporter (ABCB11), ABCB11 (gene 8647); test: CLD_ABCB11_6hr: CellzDirect (CLD) Gene Expression Assay for ABC Transporter (ABCB11) at 6 hours (AID 2283675);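 also: hits raise ABCB11 mRNA level so AC50 marks induction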
Procedure, shortened: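 Read-out was ABCB11 mRNA gain of signal by quantitative nuclease protection assay, relative to 0.2% DMSO vehicle, 6 h post-dose. Cells were primary human hepatocytes from two donors, treated across multiple concentrations; phase-contrast cytotoxicity noted yes/no.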

Measured: AC50

Cytochrome P450 3A4 (Homo sapiens), sequence (P08684 whole entry, looked up): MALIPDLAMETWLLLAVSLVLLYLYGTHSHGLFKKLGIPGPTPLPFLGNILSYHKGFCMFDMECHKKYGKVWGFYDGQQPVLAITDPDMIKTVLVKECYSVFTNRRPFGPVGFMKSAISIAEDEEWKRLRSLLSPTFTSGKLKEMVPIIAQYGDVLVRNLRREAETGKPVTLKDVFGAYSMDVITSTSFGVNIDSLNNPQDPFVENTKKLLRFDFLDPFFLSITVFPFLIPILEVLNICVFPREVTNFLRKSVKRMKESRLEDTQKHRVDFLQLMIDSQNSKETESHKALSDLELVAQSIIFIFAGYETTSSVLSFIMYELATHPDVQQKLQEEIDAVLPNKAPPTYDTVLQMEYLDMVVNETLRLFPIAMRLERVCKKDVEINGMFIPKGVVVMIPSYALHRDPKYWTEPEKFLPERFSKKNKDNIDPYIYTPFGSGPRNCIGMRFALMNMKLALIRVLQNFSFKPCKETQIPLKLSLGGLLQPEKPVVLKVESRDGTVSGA
Cytochrome P450 2C19 (Homo sapiens), sequence (P33261 whole entry, looked up): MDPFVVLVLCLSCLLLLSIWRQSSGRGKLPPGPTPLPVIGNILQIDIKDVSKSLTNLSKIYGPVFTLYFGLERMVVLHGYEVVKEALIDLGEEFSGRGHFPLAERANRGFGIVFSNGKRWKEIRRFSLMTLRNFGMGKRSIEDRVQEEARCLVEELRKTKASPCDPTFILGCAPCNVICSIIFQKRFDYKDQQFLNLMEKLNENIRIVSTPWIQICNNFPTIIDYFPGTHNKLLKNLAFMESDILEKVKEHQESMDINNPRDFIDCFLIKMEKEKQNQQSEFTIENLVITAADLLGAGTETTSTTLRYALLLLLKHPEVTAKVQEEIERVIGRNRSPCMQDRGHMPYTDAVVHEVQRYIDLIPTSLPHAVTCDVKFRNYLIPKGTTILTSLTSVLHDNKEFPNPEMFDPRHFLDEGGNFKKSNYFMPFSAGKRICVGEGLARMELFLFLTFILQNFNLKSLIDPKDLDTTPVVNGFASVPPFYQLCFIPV
Broad substrate specificity ATP-binding cassette transporter ABCG2 (Homo sapiens), sequence (Q9UNQ0 whole entry, looked up): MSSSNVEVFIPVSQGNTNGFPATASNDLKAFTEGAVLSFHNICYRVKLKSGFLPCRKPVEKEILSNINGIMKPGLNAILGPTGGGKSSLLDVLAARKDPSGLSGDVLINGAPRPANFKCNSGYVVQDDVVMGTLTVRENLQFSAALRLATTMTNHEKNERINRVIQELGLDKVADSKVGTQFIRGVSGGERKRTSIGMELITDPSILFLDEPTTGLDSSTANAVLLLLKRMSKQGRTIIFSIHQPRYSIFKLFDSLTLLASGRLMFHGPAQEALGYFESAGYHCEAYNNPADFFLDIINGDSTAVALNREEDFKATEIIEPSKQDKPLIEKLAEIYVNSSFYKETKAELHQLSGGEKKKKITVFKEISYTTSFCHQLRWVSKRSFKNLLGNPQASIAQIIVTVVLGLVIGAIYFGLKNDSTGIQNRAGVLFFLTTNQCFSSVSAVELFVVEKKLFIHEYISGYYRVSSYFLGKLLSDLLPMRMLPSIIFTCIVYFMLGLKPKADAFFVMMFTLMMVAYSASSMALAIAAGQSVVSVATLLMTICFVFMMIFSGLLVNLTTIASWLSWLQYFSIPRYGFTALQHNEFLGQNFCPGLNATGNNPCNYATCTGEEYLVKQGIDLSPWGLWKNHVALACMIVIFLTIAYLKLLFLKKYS

CS(=O)(=O)c1cc(C(F)(F)F)ccc1C(=O)c1cnoc1C1CC1
inactive: [1] | [2] | [3] | [4] | [5] | [6] | [7] | [9]
active: [8] 3.97 µM | [10] 6.01 µM

Clc1cccc(C(Cl)(Cl)Cl)n1
active: [4] 3.97 µM | [6] 1.9 µM | [10] 0.325 µM
not listed: [15] | [16] | [17]
inactive: all other assays above

CCOc1nc(F)cc2nc(S(=O)(=O)Nc3c(Cl)cccc3Cl)nn12
active: [4] 20 µM | [10] 6.27 µM
not listed: [5] | [6] | [11] | [13] | [17]
inactive: all other assays above

CCNC(=O)NC(=O)C(C#N)=NOC
active: [16] 33.1 µM
inactive: [1] | [3] | [15] | [7] | [8] | [9] | [14]

COc1cc(OC)nc(NC(=O)NS(=O)(=O)c2ncccc2OCC(F)(F)F)n1
not listed: [3] | [10] | [11] | [12] | [14]
inactive: all other assays above

CC1(C)CCC(=Cc2ccc(Cl)cc2)C1(O)Cn1cncn1 (stereo not given)
inactive: [1] | [2] | [3] | [5] | [7] | [12] | [13] | [14]
active: [4] 4.02 µM | [9] 3.47 µM | [10] 3.58 µM

CCN(CC)c1nc(C)cc(OP(=S)(OC)OC)n1
inactive: [1] | [2] | [3] | [8]
active: [4] 5.14 µM | [6] 1.59 µM | [9] 3.97 µM | [10] 0.902 µM

COP(=S)(OC)Oc1ccc([N+](=O)[O-])c(C)c1
inactive: [2] | [3] | [5] | [7] | [12]
active: [4] 3.97 µM | [9] 1.38 µM | [10] 0.692 µM

CCN(CC)C(=O)C(C)Oc1cccc2ccccc12 (stereo not given)
inactive: [2] | [3] | [4] | [10]
active: [6] 0.317 µM | [9] 8.79 µM

COP(=S)(OC)SCn1nnc2ccccc2c1=O
active: [3] 1.73 µM | [4] 3.65 µM | [6] 0.448 µM | [16] 15.2 µM | [12] 0.975 µM | [9] 2.27 µM | [10] 4.46 µM
inactive: [2] | [15] | [5] | [14]
